Screening data (PubChem)
TGFb inhibitor: TGF-b pathway inhibition | AID 588855 | HepG2 CAGA-GFP TGF-b/SMAD3 reporter, GFP fluorescence, 18 h; TGF-beta stimulated, 500 pg/mL final | Potency, µM (top dose mostly 46.1 µM), without a hit: at the highest dose activity, negative = inhibition, actives largely listed as inhibitors | 410,000 tested, 1.2% active; note: potency is the fitted concentration of half-maximal effect; % is set by controls: 0 for no effect and ±100 for the full control effect; nearly all actives have a fitted effect of over 65% in size
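First, reporter cells (HEPG2 CAGA-GFP) rested 2 h at 37 degrees C. Next, compounds were pinned in and TGF-beta added to 500 pg/mL final. After 18 h, GFP was imaged per cell and summed per well.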
S2 tox: reduces viability in counter-screen for ATXN expression inhibitors. 400,000 tested, 0.49% active. Potency, µM (series often up to 56.7 µM), usual class: cytotoxic. AID 651635. S2 cells (HEK-293 line with an ATXN2-luciferase reporter) viability, CellTiter-Fluor protease fluorescence, 24 h; note: potency is the fitted concentration of half-maximal effect; nearly all actives have a fitted effect of over 40% in size
Six1-Eya2 blk: Six1/Eya2 interaction inhibition; 360,000 tested, 0.56% active; AlphaScreen GST-Six1/His-Eya2 binding, biochemical; active compounds read low; activity change, % (concentration not given with the values); Q15475+O00167; in the data active = activity change below about -65%; inconclusive = mostly about -30% to -63%; note: % is set by controls: 0 for no effect and ±100 for the full control effect
Target sequence (O00167 whole entry, looked up): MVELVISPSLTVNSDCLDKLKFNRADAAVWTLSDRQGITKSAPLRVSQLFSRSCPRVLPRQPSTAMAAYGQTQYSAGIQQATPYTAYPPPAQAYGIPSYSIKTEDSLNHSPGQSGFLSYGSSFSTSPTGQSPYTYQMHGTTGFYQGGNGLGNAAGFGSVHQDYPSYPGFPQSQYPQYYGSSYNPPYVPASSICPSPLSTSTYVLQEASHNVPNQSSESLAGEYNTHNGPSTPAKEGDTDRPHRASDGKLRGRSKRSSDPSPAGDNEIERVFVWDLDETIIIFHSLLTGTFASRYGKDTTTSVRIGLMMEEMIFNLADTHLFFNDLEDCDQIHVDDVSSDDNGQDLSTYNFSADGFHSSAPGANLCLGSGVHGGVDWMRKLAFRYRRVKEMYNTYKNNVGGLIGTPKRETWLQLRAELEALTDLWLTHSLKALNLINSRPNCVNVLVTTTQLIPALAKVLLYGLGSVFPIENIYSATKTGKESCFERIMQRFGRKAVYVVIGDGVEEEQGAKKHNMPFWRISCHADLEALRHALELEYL
Target sequence (Q15475 whole entry, looked up): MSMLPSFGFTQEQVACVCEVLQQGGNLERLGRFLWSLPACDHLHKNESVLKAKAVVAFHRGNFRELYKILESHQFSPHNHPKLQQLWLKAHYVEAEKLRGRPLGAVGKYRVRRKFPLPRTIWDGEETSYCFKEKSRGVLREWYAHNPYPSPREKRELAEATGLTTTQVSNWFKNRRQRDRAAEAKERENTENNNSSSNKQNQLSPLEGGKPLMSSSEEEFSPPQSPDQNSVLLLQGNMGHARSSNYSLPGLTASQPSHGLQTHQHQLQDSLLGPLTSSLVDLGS
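AlphaScreen with GST-Six1 and His-Eya2 (5X mix: 250 nM and 500 nM), glutathione donor and nickel acceptor beads; buffer 50 mM Tris pH 8.0, 300 mM NaCl, 1 mM TCEP; 1 h at 37 C in the dark.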
ATXN2 expr inh: inhibitors of ATXN2 expression; HEK-293 ATXN2-luciferase reporter, luminescence, 24 h; Potency, µM (doses to about 57 µM), without a hit: at the highest dose activity change, negative = inhibition, actives largely listed as inhibitors; 360,000 tested, 0.72% active; note: potency is the fitted concentration of half-maximal effect; % is set by controls: 0 for no effect and ±100 for the full control effect; nearly all actives have a fitted effect of over 55% in size
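ATXN2-luciferase reporter cells (luciferase flanked by upstream and downstream ATXN2 gene portions) were treated 24 h at 37 °C with compounds at up to 57 uM. SteadyGlo luminescence gave expression; GF-AFC fluorescence gave viability.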
CtBP-E1A blk: inhibitors of CtBP/E1A interaction; 340,000 tested, 0.49% active; AID 651724; AlphaScreen GST-E1A/His-CtBP binding, 1536-well; active compounds read low; activity change, % (no concentration beside the values); in the data active = activity change below about -65%; inconclusive = mostly about -30% to -63%; note: % is set by controls: 0 for no effect and ±100 for the full control effect
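In 5 uL wells, 23 nL compound meets equimolar GST-E1A and His-CtBP (5X stock 125 nM each) for 2 h, 37 °C. Beads (5X, 50 ug/mL) then 1 h, 37 °C, dark.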
HepG2 tox-1: kills HepG2 cells in TGF-b inhibitor counter-screen; 410,000 tested, 0.76% active; HepG2 CAGA-GFP viability, ATP luminescence, 18 h; Potency, µM (highest dose often 46.1 µM), without a hit: top-dose activity change, negative = cytotoxicity, most hits filed as cytotoxic; note: potency is the fitted concentration of half-maximal effect
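HepG2 CAGA-GFP cells (1000/well, DMEM with 1% FBS) received compound, then TGF-beta at 500 pg/mL final, and were incubated 18 hours at 37 degrees C. Viability was read by CellTiter-Glo luminescence. Media-only wells were set as complete cell-killing and DMSO as no toxicity.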
TGFb confirm: confirmation of TGF-b signaling inhibitors in HepG2 reporter cells | HepG2 CAGA-GFP TGF-b reporter, GFP fluorescence, 18 h; cells stimulated with TGF-beta, 500 pg/mL | Potency, µM (series often up to 46.1 µM), without a hit: at the highest dose activity, negative = inhibition, hits mostly inhibitors | 1,600 tested, 63% active | shares compounds with TGFb inhibitor; note: potency is the fitted concentration of half-maximal effect; % is set by controls: 0 for no effect and ±100 for the full control effect; nearly all actives have a fitted effect of over 65% in size
HepG2 tox-2: toxic to HepG2 cells in TGF-b counterscreen; Potency, µM (doses to about 46.1 µM), for inactives: at the top dose activity, negative = cytotoxicity, usual class: inhibitors; 1,600 tested, 27% active; HepG2 CAGA-GFP viability, ATP luminescence, 18 h; cells stimulated with TGF-beta, 500 pg/mL; AID 720535; shares compounds with TGFb inhibitor; note: potency is the fitted concentration of half-maximal effect; % is set by controls: 0 for no effect and ±100 for the full control effect; nearly all actives have a fitted effect of over 70% in size
TGFb CCL64 inh: TGF-b inhibition, CCL64 orthogonal assay; CCL64 CAGA-GFP reporter, TGF-b stimulated, GFP fluorescence, 18 h; shares compounds with TGFb inhibitor; Potency, µM (highest dose often 46.1 µM), inactives show at the highest dose activity, negative = inhibition, usual class: inhibitors; AID 720536; 1,600 tested, 41% active; note: potency is the fitted concentration of half-maximal effect; nearly all actives have a fitted effect of over 65% in size
TGFb COP inh: TGF-b inhibition validated with COP promoter. shares compounds with TGFb inhibitor. HepG2 COP-GFP TGF-b reporter, GFP fluorescence, 18 h; cells stimulated by added recombinant TGF-beta. Potency, µM (doses to about 46.1 µM), for the others: at the highest dose activity, negative = inhibition, hits mostly inhibitors. 1,600 tested, 3% active; note: potency is the fitted concentration of half-maximal effect; nearly all actives have a fitted effect of over 70% in size
The depositor's hits bear a star; i = inactive; ? = inconclusive; / = not tested or not shown. The list is not random: actives were taken first. Their share in the collection is about 2.8%. Unless noted, calls come from the whole dose curve; as a rule, active = well fitted curve in the direction sought with a large enough effect; inconclusive = small, poorly fitted or top-dose-only effect, or another doubt; inactive = no such curve, though single readings can be large; an effect the other way counts as inactive or inconclusive.

SMILES	TGFb inhibitor	S2 tox	Six1-Eya2 blk	ATXN2 expr inh	CtBP-E1A blk	HepG2 tox-1	TGFb confirm	HepG2 tox-2	TGFb CCL64 inh	TGFb COP inh
CCN(c1ccccc1)S(=O)(=O)c1cc(C(=O)Nc2cccc(Cl)c2)ccc1F	10µM*	?	5	-38%	2	-25%	9.2µM*	?	15µM*	58%
Oc1c(CN2CCOCC2)cc(COCc2ccccc2)c2cccnc12	1µM*	i	-92*	5.6µM*	-88*	-38%	-22%	?	8.2µM*	21%
COc1ccc(Nc2nnc(-c3ccc(N4CCOCC4)c([N+](=O)[O-])c3)c3ccccc23)cc1	?	i	-4	4%	5	4%	4.1µM*	2%	?	23%
Cc1ccc(NC(=O)c2ccc(Nc3c([N+](=O)[O-])cc([N+](=O)[O-])cc3[N+](=O)[O-])cc2)cc1	13µM*	/	?	20µM*	?	13%	8.2µM*	?	6.5µM*	38%
CC(C)C[C@H]1CNC(=S)N1C[C@H]1CCCN1C[C@H](Cc1ccc(O)cc1)N1C[C@H](CC(C)C)N(CC2CCCCCC2)C1=S	6.3µM*	10µM*	-17	?	-14	-23%	4.6µM*	?	10µM*	25%
O=C(Nc1nc2ccccc2[nH]1)c1ccc(F)cc1	-14%	i	-10	?	-16	-36%	/	/	/	/
O=C(CNC(=O)c1ccccc1Br)N/N=C/c1cccs1	10%	i	-10	/	/	-8%	/	/	/	/
O=C1NC[C@H](c2ccccc2)OC(=O)[C@@H](Cc2ccc(F)cc2)CC/C=C/C[C@H]1CC(=O)N(CCO)Cc1ccccc1	11µM*	11µM*	-2	14µM*	-2	/	21µM*	/	?	53%
NC(Cc1ccc(F)cc1)c1csc(Nc2ccc(C(F)(F)F)cn2)n1 (stereo not drawn)	10µM*	/	-5	?	-6	-111%	?	?	?	-27%
COc1ccc(CNC(=O)Cn2ncc3c(=O)oc4ccc(C)cc4c32)c(OC)c1	3%	/	/	/	/	-2%	/	/	/	/
CCC(=O)N1CCN(c2ccc(NC(=O)c3ccc([N+](=O)[O-])o3)cc2Cl)CC1	7.9µM*	?	29	?	22	-87%	3.7µM*	9.2µM*	21µM*	-15%
CCOc1ccc(-c2nn(CC(=O)NC3CCCC3)c3c2cnc2ccc(F)cc23)cc1	17%	i	/	12%	/	6%	/	/	/	/
CCOC(=O)C1=C[C@@H](C(C)(C)C)N(S(=O)(=O)c2ccc(OC)cc2)[C@H]1c1ccccc1	11µM*	i	2	-9%	6	-20%	9.2µM*	-29%	-29%	-3%
CCc1c(C)sc(NC(=O)c2cc(-c3ccc(OC)c(OC)c3)on2)c1C#N	9%	i	-2	9%	-3	1%	/	/	/	/
COc1cccc(-c2csc(NC3OC(=O)c4c3ccc(OC)c4OC)n2)c1 (stereo not drawn)	11µM*	?	12	81%	-6	-23%	21µM*	-24%	?	22%
Cc1ccccc1C(=O)c1ccc(Nc2ccc(Br)cc2N)cc1Cl	/	/	/	-15%	/	/	/	/	/	/
NCCCNc1nc(N)c([N+](=O)[O-])c(NC2CCCCC2)n1	5µM*	i	-1	/	/	-32%	4.6µM*	?	5.8µM*	94%
COc1ccc(C2=NN(C(=O)COC(=O)c3ccc(S(C)(=O)=O)c([N+](=O)[O-])c3)C(c3ccco3)C2)cc1 (stereo not drawn)	8.9µM*	/	-17	?	-1	8.9µM*	?	?	2.9µM*	?
COc1ccc(CNC(=O)c2c(C)oc3c2C(=O)c2ccccc2C3=O)cc1	1µM*	i	-22	?	-28	0.89µM*	0.65µM*	1µM*	5.2µM*	2.1µM*
CCCCCCCCCCCCc1ccc(S(=O)(=O)Nc2nncs2)cc1	/	/	/	3%	/	/	/	/	/	/
O=C(O)c1ccccc1C(=O)Nc1ccc(-c2ccccc2)cc1	/	/	/	22%	/	/	/	/	/	/
CCCCCCCN(CC)CCCC(O)c1ccc(NS(C)(=O)=O)cc1 (stereo not drawn)	/	i	/	?	/	/	/	/	/	/
CCC(COC)NC(=O)c1cnn(-c2ncc3c(n2)-c2ccccc2CCC3)c1C (stereo not drawn)	/	i	/	/	/	/	/	/	/	/
CCC1(OC(=O)CN(C)C)C(=O)OCc2c1cc1n(c2=O)Cc2cc3c(N)cccc3nc2-1 (stereo not drawn)	3.2µM*	?	-16	?	5	3%	5.8µM*	1.8µM*	?	16%
CC(C)(C)C(=O)/C(=C/c1ccc(Cl)cc1)n1cncn1	10µM*	10µM*	7	/	/	-115%	21µM*	?	?	65%
CCc1ccccc1NC(=O)CN(c1ccccc1)S(=O)(=O)c1ccsc1C(=O)OC	?	i	/	-4%	/	-27%	/	/	/	/
Cc1cc(CNC(=O)c2cnn(-c3nccc(-c4ccc5c(c4)OCO5)n3)c2C2CC2)on1	/	i	/	/	/	/	/	/	/	/
COc1ccc(N2C(=O)[C@@H]3C[C@H]2CN3Cc2cccn2-c2nccs2)cc1Cl	/	i	/	/	/	/	/	/	/	/
CCCCC[C@H](C)N1C[C@H](COCc2ccccc2)Oc2cc(N3CC[C@H](O)C3)ccc2S1(=O)=O	/	?	-6	-14%	-10	/	/	/	/	/
